Source: PubChem BioAssay
KB-3-1 cytotox = KB-3-1 parental cell cytotoxicity | KB-3-1 viability, CellTiter-Glo ATP luminescence, 72 h | Potency, µM (series often up to 46.1 µM), hits mostly cytotoxic | actives 1.4% (n = 400,000); further: on the % scale 0 is the no-effect control and ±100 the full control effect; nearly all actives have a fitted effect of over 60% in size
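KB-3-1 cells, DMEM (no phenol red) + 10% FBS; compound by pin transfer, 72 h, 37 °C. Readout: CellTiter-Glo luminescence after 10 min. Data normalized, curve-fitted.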
ELG1 DNA repair = inhibitors of ELG1-dependent DNA repair in HEK293T cells | HEK293T ELG1-luciferase reporter, luminescence, 16 h; DNA damage induced by 5-fluorouridine | Potency, µM (titrated, usually from 46.1 µM), for the others: top-dose activity change, negative = inhibition, usual class: inhibitors | actives 2.3% (n = 330,000); further: on the % scale 0 is the no-effect control and ±100 the full control effect; nearly all actives have a fitted effect of over 55% in size
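5-Fluorouridine DNA damage + compound/DMSO, 2,000 cells/well, 16 h, 37 °C/5% CO2. ONE-Glo, 30 min RT, luminescence. Readout = decrease in reporter signal.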
KB-V1 cytotox = kills drug-selected multidrug resistant KB-V1 cells; KB-V1 MDR cells viability, CellTiter-Glo, 72 h; Potency, µM (highest dose often 46.1 µM), usual class: cytotoxic; actives 3.4% (n = 400,000); further: on the % scale 0 is the no-effect control and ±100 the full control effect; nearly all actives have a fitted effect of over 60% in size
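Luminescent ATP read-out (CellTiter-Glo, 10 min) measures survival of drug-selected KB-V1 MDR cells after 72 h, 37 degrees C compound exposure. Medium: phenol-red-free DMEM, 10% FBS. Values from fitted concentration-response curves.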
MCF10A rereplic = induces DNA re-replication in MCF 10a normal breast cells; MCF 10A DNA re-replication, Hoechst nuclear intensity, 48 h; Potency, µM (titrated, usually from 46.1 µM), for the others: at the top dose activity, positive = re-replication, hits mostly activators; actives 2.9% (n = 350,000); AID 624296; further: % of control where 0% means no effect; nearly all actives have a fitted effect of over 50% in size
SW480 rereplic = induces DNA re-replication in SW480 colon adenocarcinoma cells; SW480 DNA re-replication, Hoechst DNA content imaging, 48 h; Potency, µM (doses to about 46.1 µM), without a hit: at the top dose re-replication activation, usual class: activators; actives 1.8% (n = 340,000); AID 624297; further: % of control where 0% means no effect; nearly all actives have a fitted effect of over 55% in size
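Cells (250 per well) received 23 nL compound or DMSO by pin tool and were kept 48 hr at 37 C, 5% CO2. Nuclei were then stained with Hoechst for 40 min and scanned for DNA content.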
* = called active by the depositor. This is a sample that favours compounds with a hit; in the whole collection about 8.1% have one here. The call rests on the fitted dose curve; in most records, active means well fitted curve in the direction sought with a large enough effect; inconclusive means small, poorly fitted or top-dose-only effect, or another doubt; inactive means no such curve, though single readings can be large; an effect the other way counts as inactive or inconclusive. Potency means the concentration at half of the fitted maximal effect.

What do the screens show for `Cc1cccc(N2CCN(S(=O)(=O)c3csc(C(N)=O)c3)CC2)c1C`?
KB-3-1 cytotox: 21µM*; KB-V1 cytotox: inactive

How did CCc1cc2c(SCC(=O)Nc3ccc(NC(C)=O)cc3)ncnc2s1 do in these assays?
KB-3-1 cytotox: inactive; ELG1 DNA repair: inconclusive; KB-V1 cytotox: inactive; MCF10A rereplic: 15%; SW480 rereplic: -7%

Results for O=C(Nc1ccc(Nc2ccccc2)cc1)c1ccc(Cl)c([N+](=O)[O-])c1 ?
KB-3-1 cytotox: inactive; ELG1 DNA repair: -2%; KB-V1 cytotox: inactive; MCF10A rereplic: 25%; SW480 rereplic: -1%

How did Cc1cccc(Nc2nnc(SCC(=O)NC(=O)Nc3ccc4c(c3)OCCO4)s2)c1 do in these assays?
KB-3-1 cytotox: inconclusive; ELG1 DNA repair: inconclusive; KB-V1 cytotox: inconclusive; MCF10A rereplic: 23µM*; SW480 rereplic: inconclusive

Results for CCOC(=O)c1cnc2c(c(C)nn2C)c1Oc1cc(Cl)cc(Cl)c1 ?
KB-3-1 cytotox: inactive; ELG1 DNA repair: inconclusive; KB-V1 cytotox: inactive; MCF10A rereplic: 22%; SW480 rereplic: -20%

What do the screens show for `COC(=O)C1=C(N)Oc2cc(C)n(CC3CCCO3)c(=O)c2C1c1ccccc1OC` (configuration not stated)?
KB-3-1 cytotox: inactive; ELG1 DNA repair: -1%; KB-V1 cytotox: inactive; MCF10A rereplic: 0%; SW480 rereplic: 0%

Results for CCN(CC)c1ccc(C(=O)OCC(=O)N2CCCC2)cc1 ?
KB-3-1 cytotox: inactive; ELG1 DNA repair: inconclusive; KB-V1 cytotox: inactive; MCF10A rereplic: 7%; SW480 rereplic: -17%

What do the screens show for `CCCCn1c(CN2CCN(c3cccc(Cl)c3)CC2)nc2c1c(=O)[nH]c(=O)n2C`?
KB-3-1 cytotox: inconclusive; ELG1 DNA repair: inconclusive; KB-V1 cytotox: inactive; MCF10A rereplic: inconclusive; SW480 rereplic: 5.8µM*

Results for CN(c1ccc(C(=O)Nc2nccs2)cc1)S(=O)(=O)c1ccccc1 ?
KB-3-1 cytotox: inactive; ELG1 DNA repair: -25%; KB-V1 cytotox: inconclusive; MCF10A rereplic: -3%; SW480 rereplic: -14%

How did O=C1N[C@H](Cc2ccccc2)COC(=O)[C@H](Cc2ccc(F)cc2)CC/C=C/C[C@H]1CC(=O)N(CCO)Cc1ccccc1 do in these assays?
KB-3-1 cytotox: inactive; ELG1 DNA repair: inconclusive; KB-V1 cytotox: inactive; MCF10A rereplic: 19%; SW480 rereplic: 13%

Results for NC(=O)CSCc1nc2ccccc2s1 ?
KB-3-1 cytotox: inactive; ELG1 DNA repair: inconclusive; KB-V1 cytotox: inactive; MCF10A rereplic: -2%; SW480 rereplic: 0%

Results for COc1ccc(C(=O)NNC(=O)Nc2ccc(C)cc2)cc1 ?
KB-3-1 cytotox: inactive; ELG1 DNA repair: 14%; KB-V1 cytotox: inactive; MCF10A rereplic: 7%; SW480 rereplic: -137%

Results for Cc1ccccc1NC(=O)Nc1nnc(N(C)Cc2ccccc2)s1 ?
KB-3-1 cytotox: inactive; KB-V1 cytotox: inactive

Results for Cc1ccc(-n2c(-c3ccc(Cl)cc3)c[n+]3c2CCC3)cc1 ?
KB-3-1 cytotox: 4.6µM*; ELG1 DNA repair: 2.9µM*; KB-V1 cytotox: inactive; MCF10A rereplic: 1%; SW480 rereplic: 1%

How did COc1ccc(C)cc1NC(=O)CSc1nnc(COc2ccccc2)n1Cc1ccco1 do in these assays?
KB-3-1 cytotox: inconclusive; ELG1 DNA repair: 18µM*; KB-V1 cytotox: inconclusive; MCF10A rereplic: inconclusive; SW480 rereplic: 7%

What do the screens show for `C=CCN(c1cccc(C(F)(F)F)c1)S(=O)(=O)c1cccc(C(=O)OCC(=O)NC)c1`?
KB-3-1 cytotox: inactive; ELG1 DNA repair: 13%; KB-V1 cytotox: inactive; MCF10A rereplic: 6%; SW480 rereplic: -8%

Results for N#CC1c2ccccc2C=CN1C(=O)N(c1ccccc1)c1ccccc1 (configuration not stated) ?
KB-3-1 cytotox: inconclusive; KB-V1 cytotox: 21µM*; MCF10A rereplic: 3.3µM*; SW480 rereplic: inconclusive

What do the screens show for `COc1ccc(-c2cc(C(F)(F)F)nc(SCC(=O)NCc3cnn(C)c3C)n2)cc1OC`?
KB-3-1 cytotox: inconclusive; ELG1 DNA repair: -12%; KB-V1 cytotox: 9.2µM*; MCF10A rereplic: -1%; SW480 rereplic: 14%

How did Cc1cc(NC(=O)c2ccccc2)n(-c2nc3ccccc3[nH]2)n1 do in these assays?
KB-3-1 cytotox: inactive; ELG1 DNA repair: -9%; KB-V1 cytotox: inactive; MCF10A rereplic: 8%; SW480 rereplic: 6%

How did O=C(COc1ccc(C(=O)c2ccccc2)cc1)NC1CCCCCC1 do in these assays?
KB-3-1 cytotox: inconclusive; ELG1 DNA repair: inconclusive; KB-V1 cytotox: 10µM*; MCF10A rereplic: -56%; SW480 rereplic: -36%

What do the screens show for `CN(Cc1ccccc1)C(=O)c1ccc([N+](=O)[O-])o1`?
KB-3-1 cytotox: inactive; ELG1 DNA repair: -11%; KB-V1 cytotox: inconclusive; MCF10A rereplic: 16µM*; SW480 rereplic: 6.5µM*

What do the screens show for `COCCn1c(-c2ccc(OC)cc2)cnc1SCC(=O)Nc1cccc2ccccc12`?
KB-3-1 cytotox: inactive; ELG1 DNA repair: inconclusive; KB-V1 cytotox: 7.3µM*; MCF10A rereplic: 0%; SW480 rereplic: 4%

Results for CCN(CC)CCNC(=S)Nc1ccc2nc(N3CCCC3)cc(C)c2c1 ?
KB-3-1 cytotox: 15µM*; ELG1 DNA repair: inconclusive; KB-V1 cytotox: inactive; MCF10A rereplic: inconclusive; SW480 rereplic: inconclusive

Results for COc1cccc2sc(Nc3nc(-c4ccncc4)cs3)nc12 ?
KB-3-1 cytotox: 5.8µM*; ELG1 DNA repair: inconclusive; KB-V1 cytotox: 8.2µM*; MCF10A rereplic: 21µM*; SW480 rereplic: inconclusive

How did CCOC(=O)c1c(NC(=O)c2ccc(S(=O)(=O)N(CC(C)C)CC(C)C)cc2)sc2c1CCN(C(=O)OCC)C2 do in these assays?
KB-3-1 cytotox: inactive; KB-V1 cytotox: inactive

What do the screens show for `O=C(CSc1ncc(-c2ccc(F)cc2)n1Cc1ccco1)Nc1nccs1`?
KB-3-1 cytotox: inconclusive; ELG1 DNA repair: 3%; KB-V1 cytotox: inconclusive; MCF10A rereplic: 0%; SW480 rereplic: 0%

Results for CCOC(=O)N/N=C/c1cn(CCCOc2ccc(C)cc2)c2ccccc12 ?
KB-3-1 cytotox: inconclusive; ELG1 DNA repair: -2%; KB-V1 cytotox: 21µM*; MCF10A rereplic: 10%; SW480 rereplic: inconclusive

How did O=C(CSc1nc2sc3c(c2c(=O)n1-c1ccccc1)CCCC3)NCc1ccco1 do in these assays?
KB-3-1 cytotox: inactive; ELG1 DNA repair: -1%; KB-V1 cytotox: inactive; MCF10A rereplic: inconclusive; SW480 rereplic: inconclusive

How did CCCCNC(=O)CSc1ccc(S(=O)(=O)N2CCOCC2)cn1 do in these assays?
KB-3-1 cytotox: inactive; ELG1 DNA repair: 18%; KB-V1 cytotox: inactive; MCF10A rereplic: 9%; SW480 rereplic: -10%
